In PubChem BioAssay (NCATS):
Inconclusive results are not listed. Activity calls are given as the source filed them. Calls come from the whole dose curve; as a rule, active = well fitted cell-killing curve with a large enough effect; inconclusive = small, poorly fitted or top-dose-only effect, or effect the other way; inactive = no such curve, though single readings can be large or run the other way.

Assay: Quantitative High-Throughput drug screen in 47 multiple myeloma cell lines against the NCATS MIPE library collection: FR4_PLB cell viability assay (AID 1918924; note: nearly all actives have a fitted effect of over 35% in size;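 for viability (% of DMSO control): 100% = DMSO-treated cells and 0% = wells with media only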)
Settings: FR4_PLB myeloma cells viability, CellTiter-Glo ATP, 48 h; series mostly up to 45.8 µM; viability (% of DMSO control): at the top concentration
Summary of the method: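 Approved and investigational drugs from MIPE 4.0 were added by pin tool to 500 cells per well. After 48 hours at 37C, ATP-based CellTiter-Glo luminescence indicated remaining viability.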
Potency is the fitted concentration of half-maximal effect.

| SMILES | viability (% of DMSO control) | Potency |
| --- | --- | --- |
| O=C(O)C(=O)Nc1cccc(C2=NN=N[N]2)c1 | 113% (inactive) |  |
| CN1[C@H]2CC(OC(=O)[C@@H](CO)c3ccccc3)C[C@H]1[C@H]1O[C@H]12 (stereo partly specified) | 115% [at 23.2 µM] (inactive) |  |
| Cc1ccc(O)c(C(CCN(C(C)C)C(C)C)c2ccccc2)c1 (stereo unspecified) | 121% (inactive) |  |
| CC[C@H]1OC(=O)[C@H](C)[C@@H](O[C@H]2C[C@@](C)(OC)[C@@H](O)[C@H](C)O2)[C@H](C)[C@@H](O[C@@H]2O[C@@H](C)C[C@H](N(C)C)[C@@H]2O)[C@](C)(O)C[C@@H](C)C(=O)[C@H](C)[C@@H](O)[C@]1(C)O | 99.7% (inactive) |  |
| C=CC[C@@H]1C=C(C)C[C@H](C)C[C@H](OC)[C@H]2O[C@@](O)(C(=O)C(=O)N3CCCC[C@H]3C(=O)O[C@H](C(C)=C[C@@H]3CC[C@H](O)[C@H](OC)C3)[C@@H](C)[C@@H](O)CC1=O)[C@@H](C)C[C@@H]2OC |  | 2.64 µM (active) |
| CON=C(C(=O)N[C@@H]1C(=O)N2C(C(=O)O)=C(CSC(=O)c3ccco3)CS[C@H]12)c1csc(N)n1 | 128% (inactive) |  |
| CCc1cnn2c(NCc3ccc[n+]([O-])c3)cc(N3CCCC[C@@H]3CCO)nc12 |  | 0.0187 µM (active) |
| O=C(C=CC=Cc1ccc2c(c1)OCO2)N1CCCCC1 | 140% (inactive) |  |
| CC(=CC(=O)Nc1ccccc1C(=O)O)c1ccc2ccccc2c1 | 115% (inactive) |  |
| CON=C(C(=O)N[C@@H]1C(=O)N2C(C(=O)O)=C(Cn3ccc(=N)n3CCO)CS[C@H]12)c1csc(N)n1 | 102% (inactive) |  |
| C[C@]12CC[C@@H]3c4ccc(O)cc4CC[C@H]3[C@H]1CC[C@H]2O |  | 16.6 µM (active) |
| C[C@@H](Oc1ccc2[nH]nc(C=Cc3cnn(CCO)c3)c2c1)c1c(Cl)cncc1Cl |  | 26.4 µM (active) |
| COc1cc2c(cc1O)CCC1C2CC[C@@]2(C)C1CC[C@@H]2O (stereo partly specified) |  | 0.743 µM (active) |
| N=c1ccn2c(n1)O[C@H]1[C@@H](O)[C@@H](CO)O[C@H]12 | 114% (inactive) |  |
| CNC(=O)c1ccc(Nc2cc(Nc3ccccc3S(=O)(=O)C(C)C)c3cc[nH]c3n2)nc1 |  | 4.69 µM (active) |
| NC(=O)c1ncn([C@@H]2O[C@H](CO)[C@@H](O)[C@@H]2O)c1N | 148% (inactive) |  |

| SMILES | viability (% of DMSO control) | Potency |
| --- | --- | --- |
| COc1ccc2c(c1OC)C(=O)OC2[C@H]1c2c(cc3c(c2OC)OCO3)CCN1C (stereo partly specified) |  | 0.0526 µM (active) |
| C[C@H]1O[C@H](O[C@H]2[C@H](O)[C@@H](O)[C@@H](O[C@H]3[C@H](O)[C@@H](O)C(O)O[C@H]3CO)O[C@H]2CO)[C@H](O)[C@@H](O)[C@H]1N[C@H]1C=C(CO)[C@@H](O)[C@H](O)[C@@H]1O (stereo partly specified) | 114% (inactive) |  |
| O=C(O)C=Cc1ccc(Cn2ccnc2)cc1 | 120% (inactive) |  |
| CN[C@H](CC(C)C)C(=O)N[C@H]1C(=O)N[C@@H](CC(N)=O)C(=O)N[C@@H]2C(=O)N[C@H]3C(=O)N[C@H](C(=O)N[C@H](C(=O)O)c4cc(O)cc(O)c4-c4cc3ccc4O)[C@H](O)c3ccc(c(Cl)c3)Oc3cc2cc(c3O[C@@H]2O[C@H](CO)[C@@H](O)[C@H](O)[C@@H]2O[C@H]2C[C@](C)(N)[C@H](O)[C@H](C)O2)Oc2ccc(cc2Cl)[C@H]1O | 109% (inactive) |  |
| Cc1cc(-c2nnc3n2CCCCC3)c(C)n1-c1ccccc1 | 116% (inactive) |  |
| O=c1[nH]c(=O)n([C@H]2C[C@@H](O)[C@@H](CO)O2)cc1F |  | 13.2 µM (active) |
| Cc1onc(-c2ccccc2)c1C(=O)N[C@@H]1C(=O)N2[C@@H](C(=O)O)C(C)(C)S[C@@H]12 | 114% (inactive) |  |
| CO[C@@H]1[C@@H](O)[C@H](O)[C@@H](n2c3c(Cl)cccc3c3c4c(c5c6cccc(Cl)c6[nH]c5c32)C(=O)NC4=O)O[C@@H]1CO |  | 3.32 µM (active) |
| CC(=O)OCC(=O)[C@@]1(O)CC[C@H]2[C@@H]3CCC4=CC(=O)CC[C@]4(C)[C@@H]3C(=O)C[C@@]21C | 133% (inactive) |  |
| COc1cc(C)c(C=CC(C)=CC=CC(C)=CC(=O)O)c(C)c1C | 110% (inactive) |  |
| O=C(NNC(=O)c1ccc(CNS(=O)(=O)c2ccc(F)c(Cl)c2)cc1)c1ccccc1 | 107% (inactive) |  |
| CNC(=O)c1cccc(-c2ccc3c(N4CCOC[C@H]4C)nc(N4CCOC[C@H]4C)nc3n2)c1 |  | 0.0662 µM (active) |
| O=C(Nc1nnc(-c2ccco2)o1)c1cc(-c2ccccc2)nc2ccccc12 |  | 23.5 µM (active) |
| OC[C@@H](O)[C@@H](O)[C@H](O)[C@@H](O)CO | 120% (inactive) |  |
| COc1cccc2c1C(=O)c1c(O)c3c(c(O)c1C2=O)C[C@@](O)(C(C)=O)C[C@H]3O[C@H]1C[C@H](N)[C@H](O)[C@H](C)O1 |  | 0.132 µM (active) |
